Source: PubChem BioAssay (NCI)
The panel holds about 83,000 compounds, 20% with a hit somewhere; the sample as a whole holds those more often.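 Method: cells in 96-well plates; compound added at one concentration; 48 h incubation; percent growth measured; values under 10 scored active.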 The source made the active and inactive calls.

Legend:
Assay in all cases: NCI-60 one-dose screen, 48 h (100 = growth as untreated, 0 = no growth, -100 = all killed)
Details in all cases: 10 µM unless noted
NCI-H23 lung = tested on: NCI-H23 lung
NCI-H226 lung = tested on: NCI-H226 lung
NCI-H322M lung = tested on: NCI-H322M lung
HOP-62 NSCLC = tested on: HOP-62 NSCLC
NCI-H460 lung = tested on: NCI-H460 lung
HOP-92 NSCLC = tested on: HOP-92 NSCLC
NCI-H522 lung = tested on: NCI-H522 lung
A549/ATCC NSCLC = tested on: A549/ATCC NSCLC
786-0 renal = tested on: 786-0 renal
COLO 205 colon = tested on: COLO 205 colon

Measured: growth

C=CC(=O)N[C@@H](/C=C/C(=O)OCC)Cc1ccc(-c2cc(Cl)cc(Cl)c2)cc1
inactive: NCI-H23 lung 15.6% | NCI-H226 lung 10.8% | NCI-H322M lung 58.9% | HOP-62 NSCLC 36% | HOP-92 NSCLC 14.8% | A549/ATCC NSCLC 11.6% | 786-0 renal 11.8%
active: NCI-H460 lung 9.25% | NCI-H522 lung 3.13% | COLO 205 colon 6.63%

COc1ccc(NC(=O)c2cc(NCc3cc(O)ccc3O)ccc2O)cc1
inactive: NCI-H23 lung 90.4% | NCI-H226 lung 97% | NCI-H322M lung 91.1% | HOP-62 NSCLC 101% | NCI-H460 lung 87.2% | HOP-92 NSCLC 106% | A549/ATCC NSCLC 78.7% | 786-0 renal 107% | COLO 205 colon 113%
active: NCI-H522 lung -0.814%

O=C1c2ccc3c4c(ccc(c24)C(=O)N1CCCNCc1ccccc1F)C(=O)N(CCCNCc1ccccc1F)C3=O
active: NCI-H23 lung -53% | NCI-H226 lung -51.9% | NCI-H322M lung -83.5% | HOP-62 NSCLC -29.7% | NCI-H460 lung -55.2% | HOP-92 NSCLC -14.2% | NCI-H522 lung -92.5% | A549/ATCC NSCLC -91.2% | 786-0 renal -40.1% | COLO 205 colon -46%

CC/C(=C\c1ccc(OC)cc1)C(=O)c1ccc(OC)cc1
inactive: NCI-H23 lung 86.4% | NCI-H226 lung 93.7% | NCI-H322M lung 92.5% | HOP-62 NSCLC 86.8% | NCI-H460 lung 102% | HOP-92 NSCLC 85.2% | NCI-H522 lung 74.3% | A549/ATCC NSCLC 123% | 786-0 renal 97.3% | COLO 205 colon 121%

C/C(=N\NC(=O)CSc1nc2ccccc2c(=O)n1Cc1ccc(S(N)(=O)=O)cc1)c1ccc(F)cc1
inactive: NCI-H23 lung 105% | NCI-H226 lung 102% | NCI-H322M lung 102% | HOP-62 NSCLC 98.8% | NCI-H460 lung 103% | HOP-92 NSCLC 124% | NCI-H522 lung 18.1% | A549/ATCC NSCLC 102% | 786-0 renal 104% | COLO 205 colon 115%

O=C(/C(=C\c1ccc([N+](=O)[O-])cc1)S(=O)Cc1ccc(Cl)cc1)c1ccc(Cl)cc1 (stereo not given)
inactive: NCI-H23 lung 84.5% | NCI-H226 lung 92.9% | NCI-H322M lung 89.5% | HOP-62 NSCLC 96.1% | NCI-H460 lung 76.3% | HOP-92 NSCLC 83.6% | NCI-H522 lung 37.5% | A549/ATCC NSCLC 93.8% | 786-0 renal 32.1% | COLO 205 colon 74.7%

CCOc1ccc(/C=N/Nc2cc(C)nc3ccc(Br)cc23)cc1
inactive: NCI-H23 lung 82.2% | NCI-H226 lung 92.7% | NCI-H322M lung 93.5% | HOP-62 NSCLC 96.5% | NCI-H460 lung 87.2% | HOP-92 NSCLC 57.5% | NCI-H522 lung 97.7% | A549/ATCC NSCLC 82% | 786-0 renal 96.1% | COLO 205 colon 96.2%

O=C1Nc2cc(-c3ccc(NC(=O)c4ccccc4)cc3)ccc2/C1=C/c1ccc[nH]1
inactive: NCI-H23 lung 66.7% | NCI-H226 lung 90.6% | NCI-H322M lung 94.1% | HOP-62 NSCLC 104% | NCI-H460 lung 83.4% | HOP-92 NSCLC 115% | NCI-H522 lung 92.2% | A549/ATCC NSCLC 103% | 786-0 renal 107% | COLO 205 colon 118%

COc1ccc(/C=C/c2nc(Nc3ccc(Cl)cc3)c3ccccc3n2)cc1
inactive: NCI-H23 lung 73.1% | NCI-H226 lung 71.1% | NCI-H322M lung 44.3% | HOP-62 NSCLC 69% | NCI-H460 lung 18.2% | HOP-92 NSCLC 63.5% | NCI-H522 lung 69.3% | A549/ATCC NSCLC 35% | 786-0 renal 36.9% | COLO 205 colon 63.1%

COc1ccc(CNCCN2C(=O)c3ccc4c5c(ccc(c35)C2=O)C(=O)N(CCNCc2ccc(OC)c(OC)c2OC)C4=O)c(OC)c1OC
active: NCI-H23 lung -42.8% | NCI-H226 lung -13.7% | NCI-H322M lung -1.94% | NCI-H460 lung -21.2% | HOP-92 NSCLC 5.62% | NCI-H522 lung -78% | A549/ATCC NSCLC -39.9% | 786-0 renal 8.05% | COLO 205 colon -10.9%
inactive: HOP-62 NSCLC 20%

COc1cc2nc(-c3ccc(C(F)(F)F)cc3)cc(OCCCN3CCCC3)c2cc1OC
inactive: NCI-H23 lung 57.3% | NCI-H322M lung 62.8% | HOP-62 NSCLC 63.6% | NCI-H460 lung 22% | HOP-92 NSCLC 23.2% | NCI-H522 lung 28.5% | A549/ATCC NSCLC 39.9% | 786-0 renal 48.4% | COLO 205 colon 22.1%
active: NCI-H226 lung -8.25%

COc1cc2c(=O)n(CCCN(C)C)c3c4cc5c(cc4ccc3c2cc1OC)OCO5
inactive: NCI-H23 lung 58.6% | NCI-H226 lung 52.8% | NCI-H322M lung 61.6% | HOP-62 NSCLC 38% | NCI-H460 lung 18.2% | HOP-92 NSCLC 67.7% | NCI-H522 lung 53.9% | A549/ATCC NSCLC 41.8% | 786-0 renal 62.8% | COLO 205 colon 49%

O=[N+]([O-])c1ccc(NC(=S)N/N=C/c2cc3ccccc3n3nnnc23)cc1
inactive: NCI-H23 lung 30.1% | NCI-H226 lung 72% | NCI-H322M lung 51.9% | HOP-62 NSCLC 49.3% | NCI-H460 lung 32.2% | NCI-H522 lung 35.4% | A549/ATCC NSCLC 55.6% | 786-0 renal 61.6% | COLO 205 colon 96.9%
active: HOP-92 NSCLC -5.68%

O=C1NN(C(=O)c2ccccc2)C(c2ccc(Cl)c(Cl)c2)=C/C1=C\c1ccc([N+](=O)[O-])cc1
inactive: NCI-H23 lung 85.3% | NCI-H226 lung 88.7% | NCI-H322M lung 98% | HOP-62 NSCLC 101% | NCI-H460 lung 83% | NCI-H522 lung 63.8% | A549/ATCC NSCLC 96.2% | 786-0 renal 102% | COLO 205 colon 27.9%
active: HOP-92 NSCLC 3.02%

COc1cc2oc(-c3cccc(C(=O)Nc4ccc5c(c4)OCO5)c3)cc(=O)c2c(O)c1OC
inactive: NCI-H23 lung 72.7% | NCI-H226 lung 78.5% | NCI-H322M lung 81% | HOP-62 NSCLC 60.4% | NCI-H460 lung 54.3% | HOP-92 NSCLC 73% | NCI-H522 lung 76% | A549/ATCC NSCLC 74.9% | 786-0 renal 64.3% | COLO 205 colon 94.8%

OCc1cnccc1NCCCOc1ccccc1
inactive: NCI-H23 lung 97.7% | NCI-H226 lung 92.9% | NCI-H322M lung 100% | HOP-62 NSCLC 99.9% | NCI-H460 lung 106% | HOP-92 NSCLC 90.5% | NCI-H522 lung 100% | A549/ATCC NSCLC 93.2% | 786-0 renal 101% | COLO 205 colon 123%

Cn1cc(-c2nc(-c3c[nH]c4c(Cl)nccc34)cs2)c2cc(Br)ccc21
inactive: NCI-H23 lung 99.8% | NCI-H226 lung 81.4% | NCI-H322M lung 93.2% | HOP-62 NSCLC 82% | NCI-H460 lung 80.2% | HOP-92 NSCLC 91.2% | NCI-H522 lung 78.7% | A549/ATCC NSCLC 66.6% | 786-0 renal 84.6% | COLO 205 colon 90.4%

NC(=O)CSSCC(N)=O
inactive: NCI-H23 lung 99.2% | NCI-H226 lung 108% | NCI-H322M lung 96.9% | HOP-62 NSCLC 103% | NCI-H460 lung 111% | HOP-92 NSCLC 83.8% | NCI-H522 lung 92.1% | A549/ATCC NSCLC 93.1% | 786-0 renal 95.3% | COLO 205 colon 108%

Cc1nc2ccc(Cl)cn2c1-c1nnc(SCc2ccc([N+](=O)[O-])cc2)o1
inactive: NCI-H23 lung 55.9% | NCI-H226 lung 56.4% | NCI-H322M lung 63.6% | HOP-62 NSCLC 49.6% | NCI-H460 lung 49.5% | HOP-92 NSCLC 48.3% | NCI-H522 lung 45.8% | A549/ATCC NSCLC 66.8% | 786-0 renal 62.5% | COLO 205 colon 105%

N#Cc1c(NCc2ccccc2I)sc2c1CCCCC2
inactive: NCI-H23 lung 87.5% | NCI-H226 lung 87.5% | NCI-H322M lung 89.9% | HOP-62 NSCLC 91.3% | NCI-H460 lung 96.7% | HOP-92 NSCLC 88.8% | NCI-H522 lung 86.7% | A549/ATCC NSCLC 85.7% | 786-0 renal 90% | COLO 205 colon 108%

CC1(C)CC(O)CCCCCCOc2c(CN)cccc2NC(=O)c2nc(cnc2N)-c2ccc(cc2)S1(=O)=O (stereo not given)
inactive: NCI-H23 lung 28% | NCI-H226 lung 48.6% | NCI-H322M lung 44.4% | HOP-62 NSCLC 44.7% | HOP-92 NSCLC 115% | NCI-H522 lung 12.6% | A549/ATCC NSCLC 27.9% | COLO 205 colon 22.9%
active: NCI-H460 lung -30.2% | 786-0 renal -15.4%

COc1cc(C2=C(c3cn(C)c4ccccc34)COC2=O)cc(OC)c1OC
inactive: NCI-H23 lung 14.2% | NCI-H226 lung 15.3% | NCI-H322M lung 26.6% | HOP-62 NSCLC 31.7% | HOP-92 NSCLC 19.1% | A549/ATCC NSCLC 18.4% | 786-0 renal 20.9%
active: NCI-H460 lung 3.03% | NCI-H522 lung 3.38% | COLO 205 colon -4.65%

COCCCN1CC(O)=C(c2nc(-c3ccc(C)cc3)cs2)C1=N
inactive: NCI-H23 lung 96% | NCI-H226 lung 96.3% | NCI-H322M lung 97.3% | HOP-62 NSCLC 91.6% | NCI-H460 lung 153% | HOP-92 NSCLC 147% | NCI-H522 lung 106% | A549/ATCC NSCLC 85.4% | 786-0 renal 94.8% | COLO 205 colon 133%

COc1cc2nc(-c3ccc(C(F)(F)F)cc3)cc(OCCCN3CCOCC3)c2cc1OC
active: NCI-H226 lung -10.5%
inactive: NCI-H23 lung 56.5% | NCI-H322M lung 57.2% | HOP-62 NSCLC 51.9% | NCI-H460 lung 18.5% | HOP-92 NSCLC 11.2% | NCI-H522 lung 14.6% | A549/ATCC NSCLC 29% | 786-0 renal 21.5% | COLO 205 colon 20%

O=S(=O)(NCCNc1nccc(-c2c(-c3cccc(F)c3)nc3sccn23)n1)c1ccc(Br)cc1
inactive: NCI-H23 lung 72.6% | NCI-H226 lung 41.2% | NCI-H322M lung 61% | HOP-62 NSCLC 83.3% | NCI-H460 lung 27.8% | HOP-92 NSCLC 76.7% | NCI-H522 lung 62.6% | A549/ATCC NSCLC 34.1% | 786-0 renal 50.6% | COLO 205 colon 36.4%

COc1ccc(C(=O)/C=C/c2cc3ccccc3n3nnnc23)cc1
inactive: NCI-H23 lung 103% | NCI-H226 lung 105% | NCI-H322M lung 103% | HOP-62 NSCLC 103% | NCI-H460 lung 112% | HOP-92 NSCLC 109% | NCI-H522 lung 94% | A549/ATCC NSCLC 105% | 786-0 renal 91.4% | COLO 205 colon 122%

Cc1cccc(NC(=O)Nc2ccc(-n3cnc4cc(-c5ccc(O)cc5)ccc43)cc2)c1
active: NCI-H460 lung 9.07% | NCI-H522 lung 6.16%
inactive: NCI-H23 lung 27.7% | NCI-H226 lung 62.6% | NCI-H322M lung 69.8% | HOP-62 NSCLC 39.3% | HOP-92 NSCLC 81.1% | A549/ATCC NSCLC 24.9% | 786-0 renal 36.2% | COLO 205 colon 69.1%
